Values joined by “and” are separate entries in the source; they are usually repeats but may differ in a detail not shown here. Equal entries are not always repeated. In all, about 5,500 compounds went through this assay and about 2,000 (36%) were called active. Another 18% or so got no clear call; they are omitted. Cut-off read from the data, not from the text of the source: active = normalized growth mostly below about 0.91 (no sharp cut-off); inconclusive = no clear call, values can overlap the other calls; inactive = mostly above about 0.92. Some of the results follow.
Assay: chemical genetic growth profiling, strain panel (AID 1159580);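 note: tested at 20 µM; growth read once vehicle control cultures reached saturation at 30 °C; 1 = growth at the plate median or of vehicle wells; lower values mean less growth of the strain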
Details: S. cerevisiae deletion strains, growth OD

Measured: normalized growth

c1ccc2c(c1)CN1CCCC1=N2
active: locus YBR021W, strain FUR4, active compounds read low 1.19 [resistant]
inactive: locus YAL021C, strain ccr4, active compounds read low 0.998 | locus YAL026C, strain drs2, active compounds read low 1 | locus YAL030W, strain snc1, active compounds read low 1 | locus YBL061C, strain skt5, active compounds read low 0.999 | locus YBR009C, strain hhf1, active compounds read low 0.987 | locus YBR023C, strain chs3, active compounds read low 1 | locus YBR171W, strain sec66, active compounds read low 1 | locus YBR229C, strain ROT2, active compounds read low 1.01 | locus YBR231C, strain swc5, active compounds read low 0.997 | locus YBR279W, strain paf1, active compounds read low 0.996 | locus YCL011C, strain gbp2, active compounds read low 1.01 | locus YCL016C, strain dcc1, active compounds read low 0.997 | locus YCL029C, strain bik1, active compounds read low 0.972 | locus YCL061C, strain MRC1, active compounds read low 1.01 | locus YCL069W, strain vba3, active compounds read low 1 | locus YCR088W, strain abp1, active compounds read low 0.998 | locus YDL005C, strain med2, active compounds read low 0.993 | locus YDL035C, strain GPR1, active compounds read low 1.03 | locus YDL040C, strain nat1, active compounds read low 1 | locus YDL074C, strain BRE1, active compounds read low 1.01 | locus YDL101C, strain DUN1, active compounds read low 0.99 | locus YDL134C, strain PPH21, active compounds read low 1.01 | locus YDL185W, strain tfp1, active compounds read low 0.971 | locus YDL192W, strain arf1, active compounds read low 0.985 | locus YDR001C, strain nth1, active compounds read low 0.992 | locus YDR069C, strain doa4, active compounds read low 1 | locus YDR101C, strain arx1, active compounds read low 0.978 | locus YDR137W, strain rgp1, active compounds read low 1.01 | locus YDR150W, strain NUM1, active compounds read low 0.998 | locus YDR159W, strain sac3, active compounds read low 0.991 | locus YDR162C, strain NBP2, active compounds read low 1.02 | locus YDR195W, strain ref2 0.968 | locus YDR297W, strain sur2, active compounds read low 1 | locus YDR318W, strain mcm21, active compounds read low 0.988 | locus YDR334W, strain swr1, active compounds read low 0.999 | locus YDR335W, strain msn5, active compounds read low 1.01 | locus YDR388W, active compounds read low 0.989 | locus YDR392W, strain spt3, active compounds read low 0.919 | locus YDR502C, strain sam2, active compounds read low 0.988 | locus YEL003W, strain gim4, active compounds read low 0.999 | locus YEL037C, strain rad23, active compounds read low 0.999 | locus YEL061C, strain CIN8 (second series), active compounds read low 0.996 | locus YEL061C, strain CIN8, active compounds read low 1 | locus YER015W, strain faa2, active compounds read low 0.998 | locus YER016W, strain bim1, active compounds read low 1 | locus YER110C, active compounds read low 0.967 | locus YER111C, strain swi4, active compounds read low 1 | locus YER155C, strain BEM2 (second series), active compounds read low 1 | locus YER155C, strain BEM2, active compounds read low 0.993 | locus YER167W, strain BCK2, active compounds read low 1 | locus YFR010W, strain ubp6, active compounds read low 1 | locus YGL078C, strain dbp3, active compounds read low 0.993 | locus YGL086W, strain mad1, active compounds read low 0.967 | locus YGL167C, strain pmr1, active compounds read low 0.995 | locus YGL173C, strain kem1, active compounds read low 0.997 | locus YGL227W, strain vid30, active compounds read low 0.993 | locus YGL240W, strain doc1, active compounds read low 1.01 | locus YGL248W, strain PDE1, active compounds read low 1 | locus YGL253W, strain hxk2, active compounds read low 1 | locus YGR078C, strain PAC10, active compounds read low 1.01 | locus YGR135W, strain pre9, active compounds read low 0.998 | locus YGR229C, strain SMI1, active compounds read low 1.03 | locus YGR252W, strain gcn5, active compounds read low 1.1 | locus YHR013C, strain ard1, active compounds read low 0.983 | locus YHR027C, strain rpn1, active compounds read low 1.01 | locus YHR030C, strain SLT2, active compounds read low 1.01 and 0.994 | locus YHR079C, strain IRE1 (second series), active compounds read low 0.97 | locus YHR079C, strain IRE1, active compounds read low 1.02 | locus YHR094C, strain hxt1, active compounds read low 0.991 | locus YHR129C, strain ARP1, active compounds read low 0.995 | locus YHR142W, strain chs7, active compounds read low 1.01 | locus YHR200W, strain rpn10, active compounds read low 0.979 | locus YIL066C, strain RNR3, active compounds read low 1.01 | locus YIL073C, strain SPO22, active compounds read low 0.906 | locus YIL125W, strain kgd1, active compounds read low 0.989 | locus YIR030C, strain dcg1, active compounds read low 0.985 | locus YJL092W, strain hpr5, active compounds read low 0.995 | locus YJL095W, strain BCK1 (second series), active compounds read low 1 | locus YJL095W, strain BCK1, active compounds read low 1 and 0.988 | locus YJL115W, strain asf1, active compounds read low 1 | locus YJL129C, strain trk1, active compounds read low 1.01 | locus YJL134W, strain LCB3, active compounds read low 1.01 | locus YJL154C, strain vps35, active compounds read low 0.996 | locus YJL164C, strain tpk1, active compounds read low 1.01 | locus YJL166W, strain qcr8, active compounds read low 1 | locus YJL168C, strain set2, active compounds read low 0.98 | locus YJL187C, strain SWE1 (second series), active compounds read low 0.99 | locus YJL187C, strain SWE1, active compounds read low 1 | locus YJR043C, strain POL32, active compounds read low 1.06 | locus YJR066W, strain TOR1, active compounds read low 0.989 | locus YKL009W, strain mrt4, active compounds read low 0.955 | locus YKL068W, active compounds read low 0.984 | locus YKL085W, strain MDH1 (second series), active compounds read low 0.981 | locus YKL085W, strain MDH1, active compounds read low 0.981 | locus YKL160W, strain elf1, active compounds read low 1 | locus YKL190W, strain CNB1, active compounds read low 1.01 | locus YKR001C, strain vps1, active compounds read low 0.98 | locus YKR026C, strain gcn3, active compounds read low 0.992 | locus YKR091W, strain srl3, active compounds read low 0.994 | locus YLL001W, strain dnm1, active compounds read low 0.988 | locus YLL026W, active compounds read low 0.996 | locus YLL041C, strain sdh2, active compounds read low 0.996 | locus YLR027C, strain aat2, active compounds read low 1.01 | locus YLR039C, strain RIC1, active compounds read low 1.01 | locus YLR058C, strain SHM2, active compounds read low 1 | locus YLR102C, strain apc9, active compounds read low 0.981 | locus YLR113W, strain HOG1, active compounds read low 0.973 | locus YLR221C, strain rsa3, active compounds read low 0.999 | locus YLR258W, strain gsy2, active compounds read low 1 | locus YLR262C, strain YPT6 (second series), active compounds read low 1.02 | locus YLR262C, strain YPT6, active compounds read low 1.04 | locus YLR268W, strain sec22, active compounds read low 0.951 | locus YLR320W, strain mms22, active compounds read low 1.01 | locus YLR330W, strain CHS5, active compounds read low 0.996 | locus YLR342W, strain FKS1 (second series), active compounds read low 1.08 | locus YLR342W, strain FKS1, active compounds read low 1.01 | locus YLR357W, strain rsc2, active compounds read low 0.991 | locus YLR370C, strain arc18, active compounds read low 1.01 | locus YLR371W, strain rom2, active compounds read low 0.965 | locus YLR384C, strain iki3, active compounds read low 0.988 | locus YLR418C, strain cdc73, active compounds read low 1 | locus YML016C, strain PPZ1, active compounds read low 1 | locus YML032C, strain rad52, active compounds read low 1.01 | locus YML120C, strain ndi1, active compounds read low 1.01 | locus YML124C, strain tub3, active compounds read low 1 | locus YMR058W, strain fet3, active compounds read low 1 | locus YMR078C, strain ctf18, active compounds read low 0.959 | locus YMR125W, strain sto1, active compounds read low 1.01 | locus YMR129W, active compounds read low 0.976 | locus YMR205C, strain PFK2, active compounds read low 0.99 | locus YMR223W, strain ubp8, active compounds read low 0.992 | locus YMR231W, strain pep5, active compounds read low 0.996 | locus YMR263W, strain SAP30, active compounds read low 0.991 | locus YMR307W, strain GAS1, active compounds read low 1.21 | locus YNL067W, strain RPL9B, active compounds read low 0.979 | locus YNL071W, strain lat1, active compounds read low 1.01 | locus YNL153C, strain GIM3, active compounds read low 1 | locus YNL183C, strain NPR1, active compounds read low 0.967 | locus YNL209W, strain ssb2, active compounds read low 1 | locus YNL233W, strain BNI4, active compounds read low 1 | locus YNL248C, strain rpa49, active compounds read low 1.01 | locus YNL250W, strain rad50, active compounds read low 0.937 | locus YNL271C, strain bni1, active compounds read low 0.989 | locus YNL298W, strain CLA4, active compounds read low 0.996 | locus YNL307C, strain MCK1, active compounds read low 0.972 | locus YNL322C, strain KRE1 (second series), active compounds read low 1 | locus YNR049C, strain mso1, active compounds read low 1 | locus YNR052C, strain pop2, active compounds read low 0.992 | locus YOL006C, strain TOP1, active compounds read low 0.918 | locus YOL012C, strain htz1 0.782 | locus YOL147C, strain pex11, active compounds read low 0.995 | locus YOR001W, strain rrp6, active compounds read low 1 | locus YOR061W, strain CKA2, active compounds read low 0.998 | locus YOR069W, strain VPS5, active compounds read low 0.998 | locus YOR070C, strain gyp1, active compounds read low 0.993 | locus YOR080W, strain dia2, active compounds read low 0.992 | locus YOR083W, strain WHI5, active compounds read low 1 | locus YOR106W, strain vam3, active compounds read low 1.02 | locus YOR136W, strain idh2, active compounds read low 0.976 | locus YOR144C, strain elg1, active compounds read low 1.01 | locus YOR184W, strain ser1, active compounds read low 0.992 | locus YOR231W, strain MKK1, active compounds read low 1.02 | locus YOR265W, strain rbl2, active compounds read low 1.01 | locus YOR270C, strain vph1, active compounds read low 1.02 | locus YOR290C, strain snf2, active compounds read low 0.955 | locus YOR316C, strain cot1, active compounds read low 0.98 | locus YPL051W, strain arl3, active compounds read low 1.01 | locus YPL055C, strain LGE1, active compounds read low 1 | locus YPL078C, strain atp4, active compounds read low 1.01 | locus YPL106C, strain sse1, active compounds read low 1.02 | locus YPL240C, strain hsp82, active compounds read low 0.992 | locus YPL256C, strain CLN2, active compounds read low 1 | locus YPR119W, strain clb2, active compounds read low 0.966 | locus YPR141C, strain kar3, active compounds read low 0.969 | locus YPR163C, strain tif3, active compounds read low 0.997 | locus YPR167C, strain met16, active compounds read low 0.976 | strain wtn01, active compounds read low 0.957

Reference: PubChem BioAssay AID1159580 (chemical genetic matrix, 2015)
